In the first test the target is CCDC124. Put plainly: pooled miR-30 sensor sort-seq; sequence = guide strand. As to conditions: shRNA.
On to TTGAGCAGCTGTTTCAGCTGCG, for which the sensor-assay potency score (higher = more potent) was 0.469.
Still for that read-out and setting: the figure for TAGGCGCTGCGTCTCCTTCTTA is -1.03; for TTGTCGTCGTCCTTCCAGTAGG it is -1.14.

A further test concerns the target CCDC136. The test is described as above. To be noted: shRNA.
On to TAGAGAACGCAGCTCACCTTGG, for which the sensor-assay potency score (higher = more potent) was -0.542.
Same read-out and setting: under TTGTTGACTGACAGAGAGCCAA stands -0.719; under TTCATTTCCATTTCTGCACGGA, -0.0377; under TTGCGGAATCCTCTGCTGCTTG, -0.962.
TTCCTGACACTTGTTCTTCATG: the sensor-assay potency score (higher = more potent) was -1.21.
Same read-out and setting: under TTTCTGAAGTCTGAGACTCTGC stands -0.127.
The same measure, in the same setting: the figure for TTCTATTTCCTTAAGTTCGCTT is 0.0212; for TTACAAGGAACTCAGGTTCTTA it is -0.441; for TTTCTCATGCTCTAACAGGGAA it is -0.6.
Same read-out and setting: the figure for TAACAGGGAAATCTCCTCCCGT is -0.529.
Take TTAAGTTCGCTTTCTTTCTCAT: the sensor-assay potency score (higher = more potent) was -0.0696.
For the sequence TTCAAGTTCATTCTGCATCCGG, the sensor-assay potency score (higher = more potent) is 0.279.

The target of a further test is CCDC19. The test is described as above. As to conditions: shRNA.
Regarding TTCTTTTTGGATCTGCTGCTTC, the sensor-assay potency score (higher = more potent) is -0.755.
TTAGCATTGAGGATAATCTTGC returned a sensor-assay potency score (higher = more potent) of 0.12.
Sequence TTTTCCTCTTGATCTCATCGAT displayed a sensor-assay potency score (higher = more potent) of 0.115.
Consider TTGAGGATAATCTTGCTCATGT, for which the sensor-assay potency score (higher = more potent) was -0.0129.
In the case of TTGAAGGGTATGCTTATCTCGG, the sensor-assay potency score (higher = more potent) was -0.289.
As to TTCTGCGCCACTCTCTGTCTGC, the sensor-assay potency score (higher = more potent) is -0.303.
For the sequence TTGGATCTGCTGCTTCTCCAGG, the sensor-assay potency score (higher = more potent) was -1.06.
Turning to TTTCCTCTTGATCTCATCGATG, the sensor-assay potency score (higher = more potent) was -0.984.
Same read-out and setting: under TTTGATTCGCTCAAACTCCTCA stands 0.0568; under TTCAATGCAGTACTTCTCGGGA, -0.758.
In the case of TTCTGTTTCATGATCTTCTTTC, the sensor-assay potency score (higher = more potent) was -0.0443.

The next test has as its target CCDC47. The description is as above. As to conditions: shRNA.
Turning to TTTCATTTGCTTCTTTTCCAAC, the sensor-assay potency score (higher = more potent) was -1.25.
Turning to TTGCCTTCTCTGTTGAGTCGGA, the sensor-assay potency score (higher = more potent) is -0.0399.
Consider TTCTCTGTTGAGTCGGAACTTT, for which the sensor-assay potency score (higher = more potent) is -0.845.
Take TAAGTCTTGTCTCTTGAGGAAC: the sensor-assay potency score (higher = more potent) is -1.49.
The same measure, in the same setting: the figure for TTGCACTTGATCACTCACTGGC is 0.924.
For TTCTAGATAATAACTCTCCCAG, the sensor-assay potency score (higher = more potent) is -0.381.
Consider TTTGCTAGAAGAAGTATCTGGT, for which the sensor-assay potency score (higher = more potent) was 0.978.
In turn, TTTTGCTAGAAGAAGTATCTGG yielded a sensor-assay potency score (higher = more potent) of 0.452.
Sequence TTAAATGTAAACAACAGTGTCC displayed a sensor-assay potency score (higher = more potent) of 0.382.
In the case of TGCAGGAACATCAACAATCGTT, the sensor-assay potency score (higher = more potent) is -0.762.
Still for that read-out and setting: under TTCAGTAACAGAGTCTTCCATG stands -0.75.
For the sequence TAAAGTAAAGTTGCTCTCCAAA, the sensor-assay potency score (higher = more potent) was -1.24.

These data come from the OligoGym collection.
Note: reference of the scale not given here.
